Data reported in PubChem BioAssay AID720566 (Broad Institute, 2013).
Entries with a potency or affinity are not part of this list.

Each molecule was assayed against Protein disulfide-isomerase A6 (Homo sapiens) (UniProt Q15084) (assay: reduced insulin turbidity driven by ERp5 (PDIA6) – biochemical, absorbance 650 nm, cherry-picked samples, dose response (AID 720566;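 note: negative values mean less insulin aggregation so ERp5 inhibition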)). Conditions: Recombinant ERp5 insulin aggregation; series mostly up to 35 µM; activity change, negative = inhibition: at the top concentration;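 active = in all runs, an absorbance decrease of 25% or more of the average positive control decrease; inconclusive = runs conflict, with both active and inactive results; inactive = all runs inactive, opposite-direction effects included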.
Sequence of Protein disulfide-isomerase A6 (Homo sapiens) (Q15084 whole entry, looked up): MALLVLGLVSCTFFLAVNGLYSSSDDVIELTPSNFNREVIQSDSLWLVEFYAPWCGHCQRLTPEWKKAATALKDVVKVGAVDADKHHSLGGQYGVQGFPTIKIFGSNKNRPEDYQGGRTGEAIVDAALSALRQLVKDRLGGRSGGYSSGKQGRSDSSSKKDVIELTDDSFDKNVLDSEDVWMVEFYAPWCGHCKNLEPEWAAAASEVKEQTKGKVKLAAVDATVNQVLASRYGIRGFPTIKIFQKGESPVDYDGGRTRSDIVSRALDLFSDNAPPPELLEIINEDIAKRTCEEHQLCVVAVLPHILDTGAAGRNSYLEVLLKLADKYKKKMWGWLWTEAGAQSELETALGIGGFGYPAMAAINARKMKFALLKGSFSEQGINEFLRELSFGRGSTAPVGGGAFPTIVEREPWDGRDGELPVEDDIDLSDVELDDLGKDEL

Activity change, negative = inhibition, inactive:
COc1ccc2c3c([nH]c2c1)[C@H](CO)N(C(=O)C1CCOCC1)CC31CCN(Cc2nccs2)CC1 4.53%
CCCN(C)C[C@@H]1Oc2cc(-c3ccc(F)cc3)ccc2S(=O)(=O)N([C@@H](C)CO)C[C@@H]1C 4.34%
COCC(=O)N(C)C[C@H]1Oc2cc(C#CC(C)(C)O)ccc2S(=O)(=O)N([C@@H](C)CO)C[C@@H]1C 2.99%
COc1ccc2c3c([nH]c2c1)[C@H](CO)N(C(=O)NC(C)C)CC31CN(C(=O)C2CCCC2)C1 -3.95%
Cn1c(COc2ccccc2)nnc1SCC(=O)Nc1nnc(C2CC2)s1 20%
O=C(C[C@@H]1C[C@H]2c3cc(NS(=O)(=O)c4ccccc4)ccc3O[C@H]2[C@H](CO)O1)NC1CCCCC1 -9.74%
C[C@H]1CN([C@@H](C)CO)C(=O)Cc2cc(NC(=O)c3ccncc3)ccc2O[C@H]1CN(C)S(=O)(=O)c1cn(C)cn1 2.8%
O=C(CN1C(=O)NC2(CCCC2)C1=O)Nc1cc(C(F)(F)F)ccc1N1CCCCC1 13.5%
C[C@@H]1CN([C@H](C)CO)C(=O)Cc2cc(NC(=O)c3ccncc3)ccc2O[C@H]1CN(C)S(=O)(=O)c1cn(C)cn1 2.41% [at 30 µM]
Cc1ccc(NC(=O)COc2ccccc2)c(NC(=O)c2ccco2)c1 2.38%
C[C@@H]1CN([C@H](C)CO)C(=O)c2cc(-c3cccc(C#N)c3)cnc2O[C@H]1CN(C)Cc1cncnc1 1.45%
CCCNC(=O)C[C@H]1C[C@@H]2c3cc(NC(=O)CC4CC4)ccc3O[C@@H]2[C@@H](CO)O1 -10.3%
CN1C(=O)c2cc(NC(=O)C3CCCCC3)ccc2OC[C@@H]2O[C@@H](CC(=O)NC3CCCC3)CC[C@H]21 2.02%
Cc1ccc(S(=O)(=O)C=CS(=O)(=O)c2ccc(C)cc2)cc1 -25.3%
CCN(CC)S(=O)(=O)c1ccc2c(c1)N(CC(=O)NCCN1CCOCC1)C(=O)CO2 14.4%
C[C@@H]1CN([C@H](C)CO)C(=O)c2cccc(NS(=O)(=O)c3ccc(Cl)cc3)c2O[C@@H]1CN(C)Cc1ccc(C(F)(F)F)cc1 -7.04%
O=C(C[C@@H]1C[C@H]2c3cc(NC(=O)CC4CC4)ccc3O[C@H]2[C@@H](CO)O1)NCc1ccc(-c2ccccc2)cc1 4.66%
Cc1noc(C)c1S(=O)(=O)Nc1cccc2c1O[C@H](CN(C)C(=O)Nc1ccc(C(F)(F)F)cc1)[C@H](C)CN([C@@H](C)CO)C2=O 3.91%
C[C@H](CO)N1C[C@H](C)[C@H](CN(C)C(=O)CCC(F)(F)F)OCCCC[C@H](C)Oc2ccc(NS(=O)(=O)c3ccc(Cl)cc3)cc2C1=O 7.45%
CN(CC(=O)Nc1ccc(F)cc1)CC(=O)NC1CCCCC1 9.17%
O=C(CCN1C(=O)/C(=C\c2ccccc2)SC1=S)NCCCN1CCOCC1 -1.25%
Cc1noc(C)c1NC(=O)N(C)C[C@H]1Oc2c(NS(=O)(=O)c3ccc(Cl)cc3)cccc2C(=O)N([C@@H](C)CO)C[C@@H]1C -1.25% [at 30 µM]
C/C=C/c1ccc2c(c1)O[C@@H](CN(C)S(C)(=O)=O)[C@H](C)CN([C@H](C)CO)S2(=O)=O -1.64%
C[C@H](CO)N1C[C@H](C)[C@H](CN(C)Cc2cccc(F)c2)Oc2ncc(Br)cc2C1=O 2.02%
C[C@@H]1CCCCO[C@@H](CN(C)C(=O)CCC(F)(F)F)[C@H](C)CN([C@@H](C)CO)C(=O)c2cc(NS(=O)(=O)c3ccc(Cl)cc3)ccc2O1 5.59%
COc1ccc2c3c([nH]c2c1)[C@@H](CO)N(C(=O)c1ccc(F)cc1)CC31CCN(C(=O)Nc2cccc(F)c2)CC1 6.85%
COc1ccc2c3c([nH]c2c1)[C@@H](CO)N(C(=O)C1CCCC1)CC31CCN(C(=O)NC(C)C)CC1 4.34%
C[C@@H]1CN([C@@H](C)CO)C(=O)c2cc(Br)cnc2O[C@H]1CN(C)Cc1cccc(F)c1 1.25%
COC(=O)C[C@@H]1C[C@@H]2c3cc(NC(=O)Cc4ccncc4)ccc3O[C@@H]2[C@H](CO)O1 0.675%
COC(=O)C[C@H]1C[C@@H]2c3cc(NC(=O)Cc4ccncc4)ccc3O[C@@H]2[C@@H](CO)O1 2.05%
COc1ccccc1NS(=O)(=O)c1ccc(C(=O)N2CCN(c3ccccn3)CC2)cc1 -5.32%
CCC1(CC)NC(=O)N(CC(=O)OC(C)C(=O)Nc2ccc(NC(C)=O)cc2)C1=O (centres undefined) 8.27%
COC(=O)[C@]1(C)N[C@H](CN(C)S(=O)(=O)c2ccc(OC(F)(F)F)cc2)[C@@H]2C(=O)N(C)C(=O)[C@@H]21 2.15%
COc1ccc2c3c(n(C)c2c1)[C@H](CO)N(S(C)(=O)=O)CC31CCN(CC2CCCC2)CC1 2.99%
